Screens deposited in PubChem by National Center for Advancing Translational Sciences (NCATS).
RORgamma inh = blocks mouse ROR gamma transcriptional activity | Drosophila S2 Gal4-RORgamma UAS-luciferase reporter, 20 h | Potency, µM (highest dose often 53.6 µM), for inactives: top-dose activity change, negative = inhibition, most hits filed as inhibitors | AID 2551 | P51450 | 310,000 compounds, 5.4% hits; further: nearly all actives have a fitted effect of over 60% in size
Target sequence (P51450 whole entry, looked up, the tested form may be a part): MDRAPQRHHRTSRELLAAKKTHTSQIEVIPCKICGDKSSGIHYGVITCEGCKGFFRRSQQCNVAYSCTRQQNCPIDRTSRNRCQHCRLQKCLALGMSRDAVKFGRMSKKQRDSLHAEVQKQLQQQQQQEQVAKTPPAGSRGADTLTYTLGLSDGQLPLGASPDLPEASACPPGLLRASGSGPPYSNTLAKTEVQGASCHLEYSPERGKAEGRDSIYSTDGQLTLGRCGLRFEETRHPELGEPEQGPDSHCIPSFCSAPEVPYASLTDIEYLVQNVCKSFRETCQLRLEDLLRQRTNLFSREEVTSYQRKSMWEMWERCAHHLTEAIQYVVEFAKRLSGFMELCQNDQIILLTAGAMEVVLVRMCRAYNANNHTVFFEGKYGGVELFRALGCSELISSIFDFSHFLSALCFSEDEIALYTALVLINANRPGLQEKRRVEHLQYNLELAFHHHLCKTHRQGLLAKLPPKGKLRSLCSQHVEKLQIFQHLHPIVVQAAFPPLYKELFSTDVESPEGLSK
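ROR gamma transcriptional activity was tracked as Gal4-UAS luciferase output in stably transfected Drosophila Schneider cells, with compound added 1 hr before 700 uM copper sulfate induction and a 20 hr ambient-temperature incubation.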
TDP1 cell noCPT = qHTS for Inhibitors of human tyrosyl-DNA phosphodiesterase 1 (TDP1): qHTS in cells in absence of CPT; DT40 Tdp1-/- hTDP1 cells, no CPT, ATP luminescence, 48 h; Potency, µM (highest dose often 46.2 µM), for inactives: at the top dose activity change, negative = growth inhibition, hits mostly inhibitors; 420,000 compounds, 15% hits; further: nearly all actives have a fitted effect of over 55% in size
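Compound effects on proliferation are scored in DT40 Tdp1-/-;hTDP1 cells in the absence of CPT. ATP levels (CellTiter-Glo luminescence) are recorded after a ≥48 hr, 37 °C incubation.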
VP16 counter = Gal4-VP16 reporter inhibition counter-screen. AID 2546. Drosophila S2 Gal4-VP16 UAS-luciferase, luminescence, 20 h. Potency, µM (doses to about 53.6 µM), inactives show at the top dose activity, negative = inhibition, usual class: inhibitors. 310,000 compounds, 3.5% hits;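 further: Gal4-VP16 expression switched on by copper sulfate through the metallothionein promoter; nearly all actives have a fitted effect of over 50% in size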
TDP1 inh = TDP1 (human) enzyme inhibition. Potency, µM (doses to about 130 µM), without a hit: at the top dose activity change, negative = inhibition, hits mostly inhibitors. recombinant TDP1, AlphaScreen DNA substrate cleavage. Q9NUW8. AID 485290. 350,000 compounds, 0.28% hits; further: nearly all actives have a fitted effect of over 40% in size
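Recombinant E. coli-expressed Tdp1 (1 nM) preincubated with compound 15 min at RT, then 5'-biotin/3'-phosphotyrosine-FITC DNA substrate (15 nM) added for 5 min. AlphaScreen beads (10 ug/ml) added, 10 min RT; tyrosine-FITC cleavage read as signal loss.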
DT40 TDP1 CPT = DT40-hTDP1 cell growth loss with CPT; chicken DT40 Tdp1-/-;hTDP1 cells + 20 nM CPT, ATP luminescence, 48 h; Potency, µM (series often up to 46.2 µM), inactives show at the top dose activity change, negative = growth inhibition, most hits filed as inhibitors; 420,000 compounds, 12% hits; AID 686979; further: nearly all actives have a fitted effect of over 55% in size
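Cell growth measured by CellTiter-Glo luminescence after a minimum 48 h, 37 C compound exposure with 20 nM CPT in Tdp1-knockout DT40 cells stably expressing hTDP1, seeded 400/well; qHTS titration format.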
An asterisk follows results filed as active; ? = inconclusive; nt = not tested or not shown; [ ] = dose if it differs, or a comment. Most compounds without a hit are left out; they make up all but 19% or so of the library. The call rests on the fitted dose curve; in most records, active means well fitted curve in the direction sought with a large enough effect; inconclusive means small, poorly fitted or top-dose-only effect, or another doubt; inactive means no such curve, though single readings can be large; an effect the other way counts as inactive or inconclusive. On the % scale 0 is the no-effect control and ±100 the full control effect; potency means the concentration at half of the fitted maximal effect.

SMILES	RORgamma inh	TDP1 cell noCPT	VP16 counter	TDP1 inh	DT40 TDP1 CPT
O=C1CN(C(=O)Nc2ccccc2Cl)C(c2ccccc2)c2c(sc3c2CCCC3)N1 (stereo unspecified)	nt	?	nt	6%	23µM*
Cc1ccc(C(C)C)cc1S(=O)(=O)NCc1ccccn1	14µM*	?	?	4%	-2%
COC(=O)CSc1nnc(CNC(=O)c2ccc(OC)c(OC)c2)n1C	9%	2%	1%	1%	24%
COc1ccc2[nH]cc(CCNc3ccnc(-c4cccnc4)n3)c2c1	1%	?	-4%	nt	21µM*
O=C(CSc1ccccc1)Nc1nnc(COc2ccc(Cl)cc2)s1	11µM*	26µM*	?	5%	8.2µM*
O=C(NCCSc1c(-c2ccc(Br)cc2)[nH]c2ccccc12)c1ccc(S(=O)(=O)N2CCOCC2)cc1	nt	4.1µM*	nt	6%	3.7µM*
COCC(=O)N(C)CC1CCCN(CCc2ccccc2OC)C1 (stereo unspecified)	-33%	-9%	0%	3%	-10%
CC1Sc2ccc(S(=O)(=O)CCC(=O)NC3CCCC(C)C3C)cc2NC1=O (stereo unspecified)	-9%	21µM*	5%	7%	21µM*
O=C(Nc1cc(S(=O)(=O)N2CCCCC2)ccc1Cl)c1ccccc1NS(=O)(=O)c1ccc(F)cc1	?	2.6µM*	5.6µM*	4%	5.2µM*
Cc1ccc(C)c(Cn2c3ccccc3c3cnn(CC(=O)NCc4ccccn4)c(=O)c32)c1	-32%	?	-29%	-4%	?
CCCCCCCCN1C(=O)[C@H](CC(=O)NCC2CCCCC2)C[C@@]2(C(=O)OC)CCCCC=C12	nt	16µM*	nt	nt	21µM*
Cc1nnc(NC(=O)c2nc(SCc3ccccc3F)ncc2Cl)s1	nt	-8%	nt	5%	4%
COCCCNC(=O)CCn1c(=O)c2ccccc2n(CC(=O)NCCc2ccc(OC)c(OC)c2)c1=O	0%	-79%	-1%	0%	-2%
O=C(Cn1nc(-c2ccccc2)ccc1=O)NCc1ccc2c(c1)OCO2	-10%	-13%	1%	0%	0%
O=Cc1cc2cc3c(cc2nc1Cl)OCCO3	15%	?	-4%	3%	?
COc1cc(-c2cc(C(=O)Nc3ccc(O)cc3)c3ccccc3n2)cc(OC)c1OC	17%	?	-13%	6%	10µM*
CN1CCN(c2cc3c(c4c2[nH]c2ccccc24)C(=O)CC(C)(C)C3)CC1	?	16µM*	?	4%	?
CCS(=O)(=O)c1ccc(C=NNc2nc3ccccc3o2)cc1	nt	23µM*	nt	nt	?
COc1ccc(OC)c(NC(=O)C2(C)CCN2C(=O)Cc2ccc(Cl)cc2Cl)c1 (stereo unspecified)	nt	18µM*	nt	nt	21µM*
CC1=CS(=O)(=O)CC1Sc1nc(C)n[nH]1 (stereo unspecified)	9%	-7%	7%	2%	-16%
COCCCNC(=O)Cc1c(C)c2cc3c(cc2oc1=O)OC(C)(C)CC3	34%	26µM*	-14%	nt	26µM*
Cc1noc(C)c1CSc1nc2ccccc2n1CCc1ccccc1	7.1µM*	?	?	-1%	?
CCCc1nc2c(=O)n(C)c(=O)nc-2n(C)n1	1.4µM*	1.2µM*	2.8µM*	6%	1.6µM*
CC[n+]1ccc(C[n+]2ccccc2)c2ccccc21	4%	-25%	2%	22µM*	0%
O=C1OC(Nc2nc3ccccc3s2)c2ccccc21 (stereo unspecified)	9%	-10%	4%	4%	-17%
SMILES	RORgamma inh	TDP1 cell noCPT	VP16 counter	TDP1 inh	DT40 TDP1 CPT
CC(C)(C)c1ccc(NC(=S)NCCc2ccccn2)cc1	0.5µM*	?	?	4%	?
COC(=O)c1cn(NC(=O)c2ccc([N+](=O)[O-])c(C)c2)c(=O)c2ccccc12	29%	-2%	3%	1%	8%
COc1ccc(NCc2cccn2-c2nnc(N3CCOCC3)s2)c(OC)c1	nt	-22%	nt	2%	-26%
CC(=O)Nc1cccc(C(=O)Nc2ccccc2N2CCOCC2)c1	1%	26µM*	-1%	6%	?
O=C(O)c1cn(CCOc2ccccc2Cl)c2ccccc12	-31%	0%	?	5%	30%
COC(=O)c1ccccc1NC(=O)CN1CCN(C23CC4CC(CC(C4)C2)C3)CC1	-14%	?	0%	0%	29µM*
COc1cc(-c2nc3c(c(C)nn3-c3ccccc3)c3cc(OC)c(OC)cc23)ccc1O	18%	21µM*	-10%	-3%	?
C=CCC[C@@H](Cc1ccc(F)cc1)C(=O)OC[C@@H](NC(=O)[C@H](CC=C)CC(=O)N(CCO)Cc1ccccc1)c1ccccc1	nt	?	nt	1%	?
Cn1c(=O)c(=O)n(C)c2cc(S(=O)(=O)N3CCOCC3)ccc21	-16%	4%	1%	5%	-29%
CC(C)(C)C(=O)O/N=C(\N)c1ccc(-c2csnn2)cc1	35%	?	?	-6%	0%
CCN(CC(=O)NC(C)C)C(=O)c1ccc(S(=O)(=O)N(C)c2ccccc2OC)cc1	2%	15µM*	2%	11%	?
CC(=O)c1sc(NC(=O)CS(=O)(=O)c2ccc(F)cc2)nc1C	nt	-5%	nt	-6%	13%
CCOc1cc(C2CC(=O)Nc3cc4c(cc32)OCCO4)ccc1O (stereo unspecified)	nt	?	nt	2%	18µM*
Cc1ccc(-c2nnc(N3CCCCC3)c3ccccc23)cc1S(=O)(=O)N(C)C	6%	?	18µM*	4%	23µM*
Cc1ccc(-c2csc3ncnc(SCC(=O)NCc4ccc5c(c4)OCO5)c23)cc1	31%	?	1%	1%	?
O=C(O)c1ccc(NC(=O)c2ccc(Br)c(S(=O)(=O)N3CCCC3)c2)cc1	nt	2%	nt	4%[12.3 µM]	-5%
O=C(Nc1ccc(O)cc1)c1ccc2c(c1)C(=O)N(Cc1ccco1)C2=O	8%	-30%	5%	-2%	-12%
